# Data taken from PubChem BioAssay (NCI).
# About 83,000 compounds went through this panel and 20% of them were active in at least one assay; those are over-represented in the sample as a whole.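 Negative percent growth values reflect cell death: -40 means 40% of the cells present at the start died, and -100 means all died.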 Values without a mark were called inactive. The source made the active and inactive calls. How the source made its calls: active means growth percent below 10; inactive means the rest.
# Tests used:
# Assay in all cases: NCI-60 one-dose screen, 48 h (100 = growth as untreated, 0 = no growth, -100 = all killed)
# Conditions in all cases: 10 µM
# NCI-H23 lung = test system: NCI-H23 lung
# NCI-H226 lung = test system: NCI-H226 lung
# NCI-H322M lung = test system: NCI-H322M lung
# HOP-62 NSCLC = test system: HOP-62 NSCLC
# NCI-H460 lung = test system: NCI-H460 lung
# NCI-H522 lung = test system: NCI-H522 lung
# A549/ATCC NSCLC = test system: A549/ATCC NSCLC
# 786-0 renal = test system: 786-0 renal
# COLO 205 colon = test system: COLO 205 colon
SMILES,growth (NCI-H23 lung) [%],growth (NCI-H226 lung),growth (NCI-H322M lung) [%],growth (HOP-62 NSCLC) [%],growth (NCI-H460 lung),growth (NCI-H522 lung),growth (A549/ATCC NSCLC) [%],growth (786-0 renal),growth (COLO 205 colon)
CNC(=O)c1ccccc1CC1(O)c2ccccc2Oc2ccccc21,71.5,77%,51.8,71.4,33.7%,24.8%,41.8,74.8%,38%
COc1cc(C(=O)NC(=S)Nc2ccc3ccccc3c2)cc(OC)c1OC,82.5,88.9%,101,95.8,107%,-23.4% (active),89.7,116%,84.2%
O=c1cc(-c2ccccc2)nc2cc(-c3ccco3)[nH]n12,96.5,102%,95.6,88.3,104%,71.8%,56.7,111%,95.6%
O=C(NC1CCCCC1)OCc1c(COC(=O)NC2CCCCC2)c(-c2ccc(Cl)c(Cl)c2)n2c1CCC2,22.7,2.9% (active),48.6,27.4,3.73% (active),-23.9% (active),,8.95% (active),31.8%
CC(C)(C)c1cc(O)c(C(C)(C)C)cc1O,96.3,67.8%,100,105,96.3%,63.3%,87.4,95.8%,108%
COc1ccc(C)cc1OC,96.4,98.8%,88.8,102,107%,104%,96.9,105%,113%
O=C(Cc1ccccc1)Cc1ccccc1,103,100%,104,110,102%,97%,96,95.2%,110%
O=C1C=CC2=C3c4cc(O)c(O)cc4CC3(O)COC2=C1O (centres undefined),117,95.1%,107,100,89.8%,84.5%,,92.1%,98.6%
C=CC(=O)OCCCCCCCC,105,98.9%,117,98.4,102%,,99.8,104%,107%
CC1=CC(C)(C)NC(=S)N1c1ccc(S(=O)(=O)O)c2cccc(S(=O)(=O)O)c12,101,100%,127,99.5,110%,,106,112%,102%
C/C(=N\NC(=O)c1ccccc1N)c1ccccc1O,38.7,52.8%,26.4,43.3,23.5%,,28.2,60.6%,9.89% (active)
Nc1nc(OCc2ccccc2)c2[nH]cnc2n1,93.6,96%,118,100,107%,86.5%,,87.1%,114%
CCOC(=O)C/C(C)=N\O,100,98.4%,97.9,90.2,106%,,95.6,96.1%,104%
COC(=O)c1ccc(NC(=O)CCl)cc1,85.3,118%,95.7,88.5,47.5%,,79.2,93.5%,103%
CCCCN(CCCC)CCCO,104,104%,136,106,109%,,106,109%,105%
CN(C)/N=C/c1ccccc1O,113,98.6%,89.7,109,100%,96.2%,,92.8%,112%
CO[C@H]1C[C@@H]2CC[C@@H](C)[C@@](O)(O2)C(=O)C(=O)N2CCCC[C@H]2C(=O)O[C@H]([C@H](C)C[C@@H]2CC[C@@H](O)[C@H](OC)C2)CC(=O)[C@H](C)C=C(C)[C@@H](O)[C@@H](OC)C(=O)[C@H](C)C[C@H](C)/C=C/C=C/C=C1C,45.4,62.2%,71.6,60.7,45.1%,53.8%,,46.9%,61.3%
CCCC(=O)c1cc(C)ccc1OC,108,99.7%,126,101,106%,,111,,112%

SMILES,growth (NCI-H23 lung) [%],growth (NCI-H226 lung),growth (NCI-H322M lung) [%],growth (HOP-62 NSCLC) [%],growth (NCI-H460 lung),growth (NCI-H522 lung),growth (A549/ATCC NSCLC) [%],growth (786-0 renal),growth (COLO 205 colon)
NC(C(=O)O)c1ccc([N+](=O)[O-])cc1 (centres undefined),105,103%,111,96.5,108%,,109,109%,104%
OCc1cccc2ccccc12,101,112%,121,104,112%,,108,109%,114%
CCC/C=C(\C)C(C)(C#N)C(=O)OCC (centres undefined),116,101%,111,99.1,108%,,,110%,110%
COc1cc(CCN=Cc2ccccc2O)c([N+](=O)[O-])cc1OC,100,104%,101,91.9,108%,,102,92.6%,110%
CN(C)C(C)(C)CC(C)(C)C,103,99.7%,116,104,108%,,108,100%,106%
CC(=O)Nc1ccc(NC(C)=O)c2c1C(=O)c1ccccc1C2=O,89.5,81.7%,89.1,81.9,102%,89.3%,,91%,87.6%
COc1ccc(/C=C/c2cccc[n+]2C)cc1,100,101%,93.5,77.5,106%,,,94.3%,42.1%
COC(=O)C(O)c1ccccc1 (centres undefined),106,107%,125,105,105%,,115,,111%
COc1cc(C(N)=O)cc(OC)c1OC,101,102%,106,99.6,111%,102%,,108%,101%
CCC(C)(C)C1CCC(O)CC1 (centres undefined),91,103%,103,90.5,103%,,106,,110%
Nc1ccc(N)c([N+](=O)[O-])c1,103,94.1%,101,111,96%,86.4%,,118%,112%
Cc1c(O)cnc2nn(-c3ccccc3)c(=N)n12,102,100%,114,98.3,103%,,96.1,102%,123%
CCOC(=O)Nc1cc2c(c(N)n1)N=C(c1ccccc1)CO2,34.8,39.6%,15.3,50,8.86% (active),-13.9% (active),,39.1%,6.19% (active)
COCCCNC(=O)c1nnn2c1nc(N)c1cc(Cl)ccc12,98.4,94.1%,88.9,80.4,102%,,106,96.6%,77.7%
Cc1c(O)cccc1O,106,93.4%,90.3,92,114%,73.1%,,102%,116%
NC(CSC(c1ccccc1)(c1ccccc1)c1ccccc1)C(=O)O (centres undefined),61.3,87.6%,43.9,44.5,13.6%,,25.7,49.4%,23.2%
CCC(=O)Oc1ccc(OC)cc1,108,105%,95.5,98,104%,,105,105%,110%
O=c1[nH]n(-c2ccccc2)c(=O)cc1Cl,106,93.6%,114,108,109%,,102,103%,104%
